Measurements reported in PubChem BioAssay (NCATS).
Records with an inconclusive call do not appear. Active and inactive are the calls of the source. Unless noted, calls come from the whole dose curve.

Columns and labels:
[1] = qHTS for Inhibitors of the Functional Ribonucleoprotein Complex (vRNP) of Lassa (LASV) Arenavirus: LASV Primary Screen - GLuc reporter signal (AID 1347082; calls by dose curve; tested in HEK293 reporter line; note: nearly all actives have a fitted effect of over 60% in size)
[2] = qHTS for Inhibitors of the Functional Ribonucleoprotein Complex (vRNP) of Lassa (LASV) Arenavirus: Viability assay - alamar blue signal for LASV Primary Screen (AID 1347083; calls by dose curve; tested in HEK293 reporter line; note: nearly all actives have a fitted effect of over 80% in size)
[3] = qHTS for Inhibitors of the Functional Ribonucleoprotein Complex (vRNP) of Lymphocytic Choriomeningitis Arenaviruses (LCMV): Viability assay - alamar blue signal for LCMV Primary Screen (AID 1347085; calls by dose curve; tested in HEK293 reporter line; note: nearly all actives have a fitted effect of over 80% in size)
[4] = molecular target: Nucleoprotein (Lymphocytic choriomeningitis virus (strain Armstrong)) (UniProt P09992); test: qHTS for Inhibitors of the Functional Ribonucleoprotein Complex (vRNP) of Lymphocytic Choriomeningitis Arenaviruses (LCMV): LCMV Primary Screen - GLuc reporter signal (AID 1347086); note: nearly all actives have a fitted effect of over 70% in size

Measured: Potency
Note: series mostly up to about 57 µM.

Chain of Nucleoprotein (Lymphocytic choriomeningitis virus (strain Armstrong)) (P09992 whole entry, looked up): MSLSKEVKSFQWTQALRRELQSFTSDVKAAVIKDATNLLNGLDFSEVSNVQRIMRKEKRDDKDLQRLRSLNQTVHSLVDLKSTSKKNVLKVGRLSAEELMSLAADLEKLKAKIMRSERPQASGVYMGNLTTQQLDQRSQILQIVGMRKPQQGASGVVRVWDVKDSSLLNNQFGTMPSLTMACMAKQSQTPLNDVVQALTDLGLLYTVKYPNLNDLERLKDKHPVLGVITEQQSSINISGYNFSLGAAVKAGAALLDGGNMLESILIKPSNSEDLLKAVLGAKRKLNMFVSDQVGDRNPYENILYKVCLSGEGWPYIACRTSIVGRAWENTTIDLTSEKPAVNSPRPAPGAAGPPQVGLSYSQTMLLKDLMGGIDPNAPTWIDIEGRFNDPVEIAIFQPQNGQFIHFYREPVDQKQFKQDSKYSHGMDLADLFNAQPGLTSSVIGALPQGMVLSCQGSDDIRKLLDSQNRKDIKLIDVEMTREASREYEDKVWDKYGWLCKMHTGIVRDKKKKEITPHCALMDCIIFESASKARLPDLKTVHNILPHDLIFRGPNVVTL

CC1(C)CCC[C@]2(C)[C@H]3CCO[C@]3(C)CC[C@@H]12
inactive: all assays above

CC1=CC=C(C(C)C)CC1
inactive: all assays above

COc1c(C(O)CC(C)C)ccc2c1C(=O)OCc1cc(C)cc(O)c1O2 (configuration not stated)
inactive: all assays above

C=O
inactive: all assays above

CC/C=C\CCOC(=O)CCCCC
inactive: all assays above

Cc1cnnc2ccccc12
inactive: all assays above

COc1n[nH]c2nncnc12
inactive: all assays above

O[C@@H]1COC2[C@@H](O)CO[C@@H]21 (some centres not stated)
inactive: all assays above

C[C@@]12CCC3[C@@](CCC4[C@@]3(C)CCC[C@@]4(C)C(=O)O)(CC1=O)C2 (some centres not stated)
inactive: all assays above

CC1=C2C(=O)OC(c3ccoc3)C2(C)CCC1 (configuration not stated)
inactive: all assays above

Cc1c(O[C@@H]2O[C@H](CO)[C@@H](O)[C@H](O)[C@H]2O)c(CO)c(O[C@@H]2O[C@H](CO)[C@@H](O)[C@H](O)[C@H]2O)c2c1O[C@@H](c1ccccc1)C[C@@H]2O
inactive: all assays above

CC1C2CC(CC2C2CCCC(O)C2)C1(C)C (configuration not stated)
inactive: all assays above

CC1(C)CCC[C@@](C)([C@H]2CC[C@]3(C)[C@@H]2[C@H](O)C[C@@H]2[C@@]4(C)CC[C@H](O)C(C)(C)[C@@H]4CC[C@]23C)O1
inactive: all assays above

Cc1cc2c(c(C)c1CCO)C(=O)[C@H](C)C2
inactive: all assays above

CC(=O)O[C@H]1C2[C@@H](OC(=O)Cc3ccccc3)[C@@H](C)C[C@]2(OC(C)=O)C(=O)/C(C)=C/[C@@H]2[C@H](CC[C@@]13CO3)C2(C)C (some centres not stated)
inactive: all assays above

CC1(C)C(CO)=CC(=O)C2=C1SCC(=O)N2
inactive: all assays above

CCCCCCCCCCCCCCCCC
inactive: all assays above

COc1ccc(-c2cnc(-c3cccnc3)o2)cc1
inactive: all assays above

CCOC(=O)[C@H](CCc1ccccc1)N[C@@H](C)C(=O)N1CCCC1C(=O)O (some centres not stated)
inactive: all assays above

O=CC(O)C1OC(=O)C(O)C1O (configuration not stated)
inactive: all assays above

CC(O)CC(=O)O (configuration not stated)
inactive: all assays above

COC(=O)c1c(C)cc(O)c(C)c1O
inactive: all assays above

COc1cc2c(c(OC)c1OC)-c1c(cc(OC)c(OC)c1OC)C[C@](C)(O)[C@@H](C)C2
inactive: all assays above

C=C(C)[C@]12C[C@@H](C)[C@@]34O[C@](Cc5ccccc5)(O[C@@H]1[C@@H]3C=C(COC(=O)Cc1ccc(O)c(OC)c1)C[C@]1(O)C(=O)C(C)=C[C@@H]41)O2
inactive: all assays above

C=C1C2C[C@H](O)C(C)(C)[C@@]2(O)[C@H](O)C[C@]23C[C@@](C)(O)[C@H](CC[C@H]12)[C@H]3OC(C)=O (some centres not stated)
inactive: all assays above

O=C1Nc2ccccc2C(=O)N2CCC[C@@H]12
inactive: all assays above

O=C1c2cc(CO)cc(O)c2C(=O)c2c(O[C@@H]3OC(CO)[C@@H](O)[C@@H](O)[C@@H]3O)cccc21 (some centres not stated)
inactive: all assays above

NC1=N[C@H](O)[C@H]2C3O[C@]4(O)O[C@H](C(O)[C@@]2(N1)[C@@H]4O)C3(O)CO (some centres not stated)
inactive: all assays above

COc1c(O)cc2c(=O)oc3c(OC)c(O)cc4c(=O)oc1c2c34
inactive: all assays above

CC(=O)C1CCC2C3CCC4=CC(=O)C=CC4(C)C3CCC12C (configuration not stated)
inactive: all assays above

C[C@@H]1C2C[C@@]34COC(=O)C3=CC=C[C@H]4[C@@]13C[C@H](c1ccoc1)O[C@@H]3O2
inactive: all assays above

CC(C)=CCCC(C)C=O (configuration not stated)
inactive: all assays above

CC(C)(COP(=O)(O)OP(=O)(O)OC[C@H]1O[C@@H](n2cnc3c(N)ncnc32)[C@H](O)[C@@H]1OP(=O)(O)O)[C@H](O)C(=O)NCCC(=O)NCCS
inactive: all assays above

Cc1[nH]c(C=C2C(=O)Nc3ccc(S(=O)(=O)Cc4c(Cl)cccc4Cl)cc32)c(C)c1C(=O)N1CCC[C@H]1CN1CCCC1
inactive: all assays above

CC(=O)OCC=C(C)C
inactive: all assays above

CC(=O)O[C@H]1CC[C@@]2(C)[C@H](C1)C(=O)C[C@H]1[C@@H]3CC[C@@H]4[C@@H](CN5C[C@@H](C)CC[C@H]5[C@@]4(C)O)[C@@H]3C[C@@H]12
inactive: all assays above

C#CCCCCCCCCCCCc1ccco1
inactive: all assays above

CC1(C)C[C@H]2C3=CCC4[C@@]5(C)CC[C@H](O)[C@](C)(CO)C5CC[C@@]4(C)[C@]3(C)C[C@H]3O[C@@H]1[C@H](O)[C@]32CO (some centres not stated)
inactive: all assays above

CC1=C[C@H]2OC(=O)[C@@H](C)[C@H]2C[C@@H]2[C@H]1C[C@@H](O)[C@@]2(C)O
inactive: all assays above

CC(C)=CCc1c(O)cc2c(c1O)C(=O)CC(c1ccccc1)O2 (configuration not stated)
inactive: all assays above

COc1ccc([C@@H]2CC(=O)c3c(O)cc(O[C@@H]4OC(CO[C@@H]5OC(C)[C@H](O)[C@@H](O)[C@H]5O)[C@@H](O)[C@H](O)[C@H]4O)cc3O2)cc1O (some centres not stated)
inactive: all assays above

COc1c2c(nc3occc13)C(CC=C(C)C)(OC)C(OC(C)=O)CC2 (configuration not stated)
inactive: all assays above

COc1cccc2c(=O)c3ccoc3n(C)c12
inactive: all assays above

C=CC(C)(CCC=C(C)C)OC=O (configuration not stated)
inactive: all assays above

CCCC(=O)OCc1ccccc1
inactive: all assays above

COC(=O)C1C(O)CC2CCC1N2C (configuration not stated)
inactive: all assays above

O=C1N[C@@H](Cc2c[nH]c3ccccc23)C(=O)N[C@H]1Cc1ccccc1
inactive: all assays above

CC1=CCC2C(C1)C2(C)C (configuration not stated)
inactive: all assays above

COc1c2c(nc3occc13)C(CC=C(C)C)(OC)C(O)CC2 (configuration not stated)
inactive: all assays above

CCCCCCCCCCCCCCCC
inactive: all assays above

CC1(C)CCC[C@]2(C)[C@H]3CC(=O)O[C@]3(C)CC[C@@H]12
inactive: all assays above

C=C1C(=O)OC2C1C(OC(=O)C(C)=CC)CC(=C)C1C(O)C3OC3(C)C21O (configuration not stated)
inactive: all assays above

O=C(NC(Cc1ccccc1)C(=O)O)c1ccccc1 (configuration not stated)
inactive: all assays above

COC(=O)CCCC(=O)OC
inactive: all assays above

COc1cc2c(c3oc(-c4ccccc4)cc(=O)c13)C=CC(C)(C)O2
inactive: all assays above

C=C(C)C(COc1c2occc2cc2ccc(=O)oc12)OC(C)(C)C(O)COc1c2occc2cc2ccc(=O)oc12 (configuration not stated)
inactive: all assays above

O=c1c(O)c(-c2cc(O)c(O)c(O)c2)oc2cc(O)ccc12
inactive: all assays above

CC(C)C(O)(C(=O)OC[C@@H]1CC[N+]2([O-])CCCC12)C(C)O (some centres not stated)
inactive: all assays above

COc1c2c(nc3ccccc13)OC(C(C)(O)COC(C)=O)C2 (configuration not stated)
inactive: all assays above

CC(C)C(=O)OCCc1ccccc1
inactive: all assays above

CCc1cc(C(C)=NOCc2ccc(C3CCCCC3)c(C(F)(F)F)c2)ccc1CN1CC(C(=O)O)C1
inactive: all assays above

CCC(C)c1nccnc1OC (configuration not stated)
inactive: all assays above

N[C@@H](CSS(=O)(=O)O)C(=O)O
inactive: all assays above
